The list is not random: actives were taken first. Their share in the collection is about 28%.
DAT uptake mod – changed human dopamine transporter uptake under cocaine IC80; B-score at 10 µM; actives 1.3% (n = 110,000); Q01959; LLC-PK1 hDAT cells, [14C]-dopamine uptake with cocaine IC80; actives deviate in either direction;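 active = Z score or B-score, a plate-position-corrected score, falls beyond the plate's 99.7% confidence bounds, in either direction; inactive = both scores lie inside the 99.7% bounds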
D1 allo mod – allosteric modulators of human D1 dopamine receptor; P21728; HEK293 D1, CRE-luciferase, dopamine EC30 potentiation; actives deviate in either direction; B-score at 10 µM; actives 5.9% (n = 58,000);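 active = luminescence count or its row- and column-corrected plate score outside the 99.7% band of the plate's sample wells, on either side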
CYP2C9 inhib – inhibitors of human CYP2C9; P11712; CYP2C9 Supersomes, luciferin-H conversion, luminescence; inhibition, % at 5 µM; actives 20% (n = 96,000);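 active = blocking of liver enzyme CYP2C9 beyond about 50% at 5 µM, limit read from the data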
CYP2C19 act – increases human CYP2C19 enzyme activity; P33261; recombinant CYP2C19, luciferin-H EGE luminescence; active compounds read high; 0 = fully inhibited enzyme, 1 = untreated enzyme; activation factor at 5 µM; 96,000 tested, under 10 active; AID 1025;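 active = activation factor of at least 2 at 5 µM in the primary screen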
Target sequence (P33261 whole entry, looked up): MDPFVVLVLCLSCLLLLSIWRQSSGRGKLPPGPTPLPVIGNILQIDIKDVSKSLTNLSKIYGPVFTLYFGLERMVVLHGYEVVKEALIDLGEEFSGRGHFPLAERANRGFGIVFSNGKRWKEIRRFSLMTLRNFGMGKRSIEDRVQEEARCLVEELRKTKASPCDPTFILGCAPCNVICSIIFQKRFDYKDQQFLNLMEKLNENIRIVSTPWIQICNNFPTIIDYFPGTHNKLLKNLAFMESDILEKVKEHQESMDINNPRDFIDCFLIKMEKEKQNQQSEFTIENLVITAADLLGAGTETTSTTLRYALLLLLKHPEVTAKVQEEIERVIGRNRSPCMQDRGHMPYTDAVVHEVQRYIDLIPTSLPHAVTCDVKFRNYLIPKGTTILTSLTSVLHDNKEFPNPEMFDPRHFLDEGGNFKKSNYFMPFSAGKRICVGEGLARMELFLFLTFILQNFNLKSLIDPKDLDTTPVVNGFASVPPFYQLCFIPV
CYP2C19 inhib – blocks human cytochrome P450 2C19. CYP2C19 Supersomes, luciferin-H EGE luminescence, 30 min. inhibition, % at 5 µM. AID 778. actives 21% (n = 96,000). P33261;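 active = CYP2C19 inhibition above a set limit at 5 µM in the primary screen, cut at about 50% in these data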
CYP2C9 act – activators of human CYP2C9 | P11712 | recombinant CYP2C9, luciferin-H conversion, luminescence; active compounds read high; factor 1 = untreated enzyme, 0 = blocked | activation factor at 5 µM | actives 1.4% (n = 96,000) | AID 1024;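 active = activation factor of 2 or more for CYP2C9 at a 5 µM dose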
Each line names hits and unclear results; the compound was inactive in the other large screens.

CCOC(=O)CC(=O)CSC1=C(C#N)C(c2ccccc2OC)CC(=O)N1 (stereo not given)	CYP2C9 inhib 62.7, CYP2C19 inhib 62.2
CC1CCCCN1C(=O)CSc1nnc(-c2c[nH]c3ccccc23)o1 (stereo not given)	CYP2C19 inhib 78.6
c1cc(-c2nnc3n2CCC3)[nH]n1	none
COc1cc(CCC(=O)Nc2cc(Cl)ccc2N2CCN(C)CC2)cc(OC)c1OC	CYP2C19 inhib 64
COc1cc(C(=O)Oc2ccccc2)ccc1OCc1c(C)noc1C	none
CCOC(=O)c1cnn(-c2nc(SC)nc3sc4c(c23)CCCC4)c1N	CYP2C9 inhib 63 (no result: D1 allo mod)
Cc1ccc(S(=O)(=O)Nc2cc(C(=O)N3CCOCC3)ccc2N2CCCCC2)cc1	CYP2C9 inhib 57
CC12CCC(C(=O)N3CCc4ccccc43)(CC1=O)C2(C)C (stereo not given)	CYP2C9 inhib 58.2
CCCS(=O)(=O)N1CCCC(C(=O)NCC2CCCO2)C1 (stereo not given)	none
COc1ccc(S(=O)(=O)N(CC(=O)NCc2ccco2)c2ccccc2)cc1	CYP2C19 inhib 56.4 (no result: D1 allo mod)
COc1ccc(C)cc1S(=O)(=O)N1CCN(Cc2ccccc2)CC1	CYP2C9 inhib 89.6, CYP2C19 inhib 96.0
CCn1c(SCC(=O)Nc2cccc(NC(=O)c3cccs3)c2)nnc1-c1ccncc1	CYP2C9 inhib 72
CC(=O)c1cc(C(=O)Nc2ccccc2C(=O)O)oc1C	CYP2C9 inhib 53.5
CS(=O)(=O)N(CC(=O)NC1CCCCCC1)Cc1ccccc1	CYP2C19 inhib 86.6
CC1CCN(C2CC(=O)N(c3ccc(Br)cc3Br)C2=O)CC1 (stereo not given)	none (no result: DAT uptake mod, CYP2C9 inhib, CYP2C19 act, CYP2C19 inhib, CYP2C9 act)
CCOc1cccc(NC(=O)C2CC(=O)N(C)C(=Nc3ccccc3)S2)c1 (stereo not given)	CYP2C9 inhib 74
O=C(CCN1CCN(CCC(=O)c2ccccc2)CC1)c1ccccc1	none (no result: DAT uptake mod, CYP2C9 inhib, CYP2C19 act, CYP2C19 inhib, CYP2C9 act)
Cc1ccc(S(=O)(=O)NCC(=O)N2CCC(C)CC2)cc1	CYP2C19 inhib 72.2
CCc1ccc(CCC(=O)Nc2ccc(C)c(C)c2)o1	CYP2C19 inhib 51.1
CCCc1cc(=O)[nH]c(/N=C(\N)Nc2ccccc2)n1	none
Cc1ccc(S(=O)(=O)n2ccc(=O)[nH]2)cc1	none (no result: D1 allo mod, CYP2C9 inhib, CYP2C19 act, CYP2C19 inhib, CYP2C9 act)
O=C(C1CC(c2ccc(F)cc2)=NO1)N1CCc2ccccc2C1 (stereo not given)	CYP2C19 inhib 63
COc1ccc(CC(=O)NCc2ccco2)cc1OC	none (no result: D1 allo mod)
COc1ccc(OCCc2nnc(N)s2)cc1	none (no result: D1 allo mod)
CCN(CC)S(=O)(=O)c1ccc2c(c1)nc(CCC(=O)OCC(=O)N1CCc3ccccc31)n2C	none
Cc1ccc2c(c1)cc(CN(Cc1cccnc1)C(=O)NCc1ccccc1)c1nnnn12	CYP2C9 inhib 65, CYP2C19 inhib 90 (no result: D1 allo mod)
O=C(Cc1sc(-c2ccccc2Cl)nc1-c1ccccc1)Nc1ccc(F)cc1	CYP2C9 inhib 73 (no result: D1 allo mod)
O=C(CCCc1c[nH]c2ccccc12)N1CCCCCC1	CYP2C19 inhib 98
COc1cc(NC(=O)c2ccc(COCC(F)(F)F)cc2)cc(OC)c1OC	none (no result: D1 allo mod)
CCOC(=O)C1=C(C)N=C2SC(C)C(=O)N2C1c1ccc(C(=O)OC)cc1 (stereo not given)	CYP2C9 inhib 58, CYP2C19 inhib 73
O=C1CC(NCCC2=CCCCC2)C(=O)N1c1cccc(Cl)c1Cl (stereo not given)	DAT uptake mod 3.5 (no result: D1 allo mod)
COc1cccc(-c2ccc(=O)n(CC(=O)NCCN3CCOCC3)n2)c1	none (no result: D1 allo mod, CYP2C9 inhib, CYP2C19 act, CYP2C19 inhib, CYP2C9 act)
Cc1cc(NC(=O)c2cnn3c(C(F)(F)F)cc(-c4ccc(Br)cc4)nc23)no1	none (no result: D1 allo mod)
CCCCCN(C(=O)NC(=O)Nc1nncs1)S(C)(=O)=O	CYP2C9 inhib 61
CN1CCN(CCCNC(=O)c2cn(C3CCCCC3)c(=O)c3c2c2ccccc2n3C)CC1	none
Cc1ccc(NC2=NCC(=O)N2Cc2ccc3c(c2)OCO3)c(C)c1	CYP2C9 inhib 79, CYP2C19 inhib 96 (no result: D1 allo mod)
COCc1[nH]nc2c1C(c1ccccc1Cl)C(C#N)=C(N)O2 (stereo not given)	none (no result: D1 allo mod)
CCCNC(=O)CC1Sc2ccccc2NC1=O (stereo not given)	CYP2C9 act 2.4
COc1ccc(N(CC(=O)Nc2ccc(C)cn2)S(=O)(=O)c2c(C)noc2C)cc1	CYP2C9 inhib 70, CYP2C19 inhib 73 (no result: D1 allo mod)
O=C(N/N=C/c1cc2ccccc2nc1Cl)/C(=C/c1cccs1)NC(=O)c1ccccc1	CYP2C19 inhib 80 (no result: D1 allo mod)
CCC(c1nnnn1Cc1ccccc1)N(Cc1ccco1)Cc1cc2cc(OC)ccc2[nH]c1=O (stereo not given)	DAT uptake mod 3.4 (no result: D1 allo mod)
O=C(Nc1cc2c3c(c1)C1CCCC1CN3CC1CCCC21)c1ccccc1 (stereo not given)	CYP2C9 inhib 81.0 (no result: D1 allo mod)
Cc1cc(NC(=O)CSc2nnc(-c3ccco3)o2)no1	none
O=C(N1CCC(O)(c2cccnc2)CC1)C12CC3CC(CC(C3)C1)C2	none
COC(=O)c1cc2ccsc2n1CC(=O)N(C)c1ccccc1	CYP2C19 inhib 55.8
COC(=O)c1cc2ccsc2n1CC(=O)Nc1ccc(N(C)C)cc1	CYP2C19 inhib 53.0
Cc1ccc(S(=O)(=O)NC(=NCC(=O)O)c2ccccc2)cc1	none
Nc1c(C(=O)NCc2ccc3c(c2)OCO3)c2nc3ccccc3nc2n1CCCN1CCOCC1	CYP2C19 inhib 69
CCc1nc(OCCN(C)C)c2oc3ccccc3c2n1	none
O=C(Cn1cnc2c(nnn2Cc2ccc(F)cc2)c1=O)NCc1ccco1	none (no result: CYP2C9 inhib, CYP2C19 act, CYP2C19 inhib, CYP2C9 act)
Nc1nc(Cn2nnc(-c3ccccc3Cl)n2)nc(N2CCOCC2)n1	CYP2C19 inhib 55.4
Cc1ccc(Nc2nc(-c3sc(NC(=O)c4cccc(Cl)c4)nc3C)cs2)cc1	none (no result: D1 allo mod)
CC(=O)NC(Cc1ccc(C(C)C)cc1)C(=O)NC1CCN(c2nc(C)cc(C)n2)CC1 (stereo not given)	CYP2C19 inhib 60.5
Cc1ccc(S(=O)(=O)N2CCCC(NC(=O)N3CCN(c4ccccc4)CC3)C2)cc1 (stereo not given)	CYP2C19 inhib 74
O=C(Cn1nc(C(=O)O)c2ccccc2c1=O)NCCC1=CCCCC1	CYP2C19 inhib 58
CC(C)NC(=O)C1CCN(C(=O)c2cc3sccc3n2Cc2ccc(F)cc2)CC1	CYP2C9 inhib 72, CYP2C19 inhib 56
O=C(N[C@H](CO)Cc1ccccc1)c1ccco1	none (no result: D1 allo mod, CYP2C9 inhib, CYP2C19 act, CYP2C19 inhib, CYP2C9 act)
O=C(CN1C(=O)COc2ccccc21)N(Cc1cccnc1)Cc1cccc(F)c1	CYP2C9 inhib 91.2, CYP2C19 inhib 87.1
O=C(Nc1ccc(N2CCOCC2)cc1)c1ccncc1	none (no result: D1 allo mod, CYP2C9 inhib, CYP2C19 act, CYP2C19 inhib, CYP2C9 act)
COc1ccc(NC(=O)CN(Cc2ccccc2)S(C)(=O)=O)cc1	CYP2C19 inhib 79.0 (no result: D1 allo mod)
CCC(C)NS(=O)(=O)c1ccc(NC(=O)c2c(-c3ccccc3)noc2C)cc1 (stereo not given)	CYP2C9 inhib 62, CYP2C19 inhib 86 (no result: D1 allo mod)
CCCc1nc2ccccc2c(=O)n1NC(=O)c1c(O)c2cccc3c2n(c1=O)CCC3	none
O=C(Cc1coc(-c2ccc(F)cc2)n1)NCc1ccccc1	none

Bioassay records (PubChem BioAssay)
